HEK293 tox: HEK 293 cell cytotoxicity; hit rate 6.6% among 94,000; HEK 293 viability, ATP luminescence (CellTiter-Glo), 48-72 h; Potency, µM (doses to about 115 µM), most hits filed as inhibitors; further: nearly all actives have a fitted effect of over 60% in size
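HEK 293 cells seeded at 250 cells/well were exposed to compound for 48 or 72 hr at 37 degree Celsius. Viability taken as ATP content by CellTiter-Glo luminescence.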
3T3 cytotox: NIH 3T3 cell cytotoxicity; NIH 3T3 viability, CellTiter-Glo ATP luminescence, 48-72 h; Potency, µM (titrated, usually from 96.7 µM), most hits filed as inhibitors; hit rate 4.3% among 94,000; AID 1345082; further: nearly all actives have a fitted effect of over 55% in size
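Mouse fibroblast NIH 3T3 cells, 400 per well, received compound via pintool and were incubated for 48 or 72 hr prior to CellTiter-Glo ATP luminescence measurement.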
FLuc inh: blocks purified firefly luciferase enzyme activity. Potency, µM (doses to about 115 µM), usual class: inhibitors. P08659. hit rate 2.5% among 76,000. purified P. pyralis luciferase, luminescence, biochemical. AID 1347043; further: nearly all actives have a fitted effect of over 65% in size
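Biochemical qHTS: compound (6-point titration) added to 10uM D-luciferin plus 10uM ATP in Tris acetate pH 7.5 buffer with Mg, Tween-20 and BSA, then purified enzyme at 10nM; light output imaged.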
NPR1 antag: antagonists of human natriuretic peptide receptor Npr1 | Potency, µM (doses to about 46.3 µM), actives largely listed as inhibitors | AID 1347048 | HEK293 hNpr1 GloSensor cGMP, ANP-stimulated luminescence | hit rate 1.6% among 76,000 | P16066; calls by dose curve; further: nearly all actives have a fitted effect of over 60% in size
Target sequence (P16066 whole entry, looked up): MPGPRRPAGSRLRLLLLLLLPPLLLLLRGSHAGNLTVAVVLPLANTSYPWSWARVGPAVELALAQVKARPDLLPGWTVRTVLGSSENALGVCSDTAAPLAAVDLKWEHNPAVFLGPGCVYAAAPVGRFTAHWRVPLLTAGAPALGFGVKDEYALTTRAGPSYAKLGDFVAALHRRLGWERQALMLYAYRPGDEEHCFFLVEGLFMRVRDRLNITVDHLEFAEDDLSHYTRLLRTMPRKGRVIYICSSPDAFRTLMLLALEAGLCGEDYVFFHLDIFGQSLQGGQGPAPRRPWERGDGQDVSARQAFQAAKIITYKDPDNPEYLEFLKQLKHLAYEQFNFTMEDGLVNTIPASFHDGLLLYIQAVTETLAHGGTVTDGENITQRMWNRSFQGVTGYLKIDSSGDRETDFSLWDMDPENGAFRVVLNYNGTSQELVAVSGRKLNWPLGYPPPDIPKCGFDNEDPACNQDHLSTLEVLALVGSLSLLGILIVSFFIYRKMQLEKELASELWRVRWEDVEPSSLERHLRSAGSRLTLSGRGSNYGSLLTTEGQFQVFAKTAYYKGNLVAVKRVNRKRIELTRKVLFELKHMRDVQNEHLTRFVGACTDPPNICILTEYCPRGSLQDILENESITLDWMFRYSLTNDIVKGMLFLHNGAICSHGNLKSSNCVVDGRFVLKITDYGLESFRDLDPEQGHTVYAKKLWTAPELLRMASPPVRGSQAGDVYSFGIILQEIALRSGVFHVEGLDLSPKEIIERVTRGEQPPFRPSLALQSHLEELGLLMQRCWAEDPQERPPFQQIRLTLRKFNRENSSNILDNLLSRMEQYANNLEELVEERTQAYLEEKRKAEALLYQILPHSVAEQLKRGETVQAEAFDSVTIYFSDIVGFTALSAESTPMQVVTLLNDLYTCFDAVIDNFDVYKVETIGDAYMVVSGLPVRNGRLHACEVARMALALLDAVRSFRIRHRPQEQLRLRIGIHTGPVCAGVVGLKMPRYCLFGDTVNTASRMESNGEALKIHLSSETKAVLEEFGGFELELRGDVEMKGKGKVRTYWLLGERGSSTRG
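Compound pre-incubated 30 min at room temperature on GloSensor-loaded HEK293 cells stably carrying hNpr1 and the pGS-40F cGMP biosensor. Stimulation uses hNppA at 0.1 nM final; luminescence is taken at baseline and 20 min post-agonist.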
Large screens that a line does not name were inactive. Shown are actives, neighbours in structure and some others; about 11% of the full set was active somewhere. Unless noted, the call rests on the fitted dose curve; in most records, active means well fitted curve in the direction sought with a large enough effect; inconclusive means small, poorly fitted or top-dose-only effect, or another doubt; inactive means no such curve, though single readings can be large; an effect the other way counts as inactive or inconclusive.

O=C(c1cc(F)ccc1F)N1CC(c2nnc(-c3ccncc3)o2)C2(CCOCC2)C1 (stereo unspecified)	none
CCOC(=O)C1(Cc2ccc(Cl)cc2)CCN(Cc2ccc(OC)cc2O)CC1	HEK293 tox inconclusive, 3T3 cytotox inconclusive, NPR1 antag inconclusive
CN(C)c1ccc(-c2ccnc(N[C@H]3CO[C@H]4[C@@H]3OC[C@H]4OC(=O)Nc3cccc(C(F)(F)F)c3)n2)cc1	HEK293 tox 31.6µM, 3T3 cytotox inconclusive
CCOC(=O)[C@@H]1[C@@H](O)C(=O)N(C)C12CCN(C(=O)c1cccc(C#N)c1)CC2	3T3 cytotox inconclusive (no result: FLuc inh, NPR1 antag)
Cn1ncc2c(C(=O)N3CCN(Cc4ccccc4)CC3)cc(-c3ccccc3C(F)(F)F)nc21	HEK293 tox 45µM, 3T3 cytotox inconclusive (no result: FLuc inh, NPR1 antag)
O=S(=O)(Cc1ccccc1)N1CCC(OC2CCN(Cc3ccccc3)CC2)CC1	HEK293 tox inconclusive, 3T3 cytotox inconclusive
N#Cc1cccc(-c2c(C(=O)NCCN3CCOCC3)nc3sccn23)c1	none (no result: FLuc inh, NPR1 antag)
Cc1nn(-c2ccc(C(F)(F)F)cc2)c(C)c1[C@@H]1C=C[C@@H](NS(=O)(=O)c2cccs2)C1	HEK293 tox inconclusive, 3T3 cytotox inconclusive
CC(C)C(=O)Nc1cc(-c2ccncc2)nn1-c1ccccc1	none (no result: FLuc inh, NPR1 antag)
O=C(NCc1nc(-c2cccc(F)c2)c(-c2ccccn2)[nH]1)N1CCCC1	HEK293 tox 50µM, 3T3 cytotox inconclusive
COc1ccc(CN[C@@H]2C=C[C@@H](c3c(C)nn(-c4ccc(OC)cc4)c3C)C2)cc1	HEK293 tox 50µM, 3T3 cytotox 32µM, FLuc inh inconclusive
CC(=O)NC1(C)CCN(Cc2ccc(-c3cccc(C(F)(F)F)c3)cc2)C1 (stereo unspecified)	HEK293 tox 50µM, 3T3 cytotox 45µM, FLuc inh 63µM
COc1ccccc1C(=O)NC1CCN(c2cc(-c3ccc(Cl)cc3)[nH]n2)CC1	HEK293 tox inconclusive, 3T3 cytotox inconclusive
COc1cc(NC(=O)c2cc3n(n2)CC(c2ccc(Cl)cc2)OC3)cc(OC)c1OC (stereo unspecified)	HEK293 tox 45µM, 3T3 cytotox inconclusive
COc1ccc(-c2cc(N3CCCC(NC(=O)CCc4ccccc4OC)C3)n[nH]2)cc1 (stereo unspecified)	HEK293 tox 40µM, 3T3 cytotox inconclusive
COc1cccc(Nc2ccnc(N3CCN([S+](=O)([O-])c4c(C)noc4C)CC3)n2)c1	none (no result: FLuc inh, NPR1 antag)
COc1ccc(S(=O)(=O)NC[C@@H]2C=C(C)[C@H](CC(=O)N3CCN(c4ccccn4)CC3)C[C@H]2C(C)C)cc1	HEK293 tox inconclusive, 3T3 cytotox 8.9µM
COc1ccc(CC(=O)NCCNC(=O)c2ccc(-c3cccc(C(F)(F)F)c3)cc2)cc1	HEK293 tox 25µM (no result: FLuc inh, NPR1 antag)
CC(C)(Oc1nn(Cc2cccc(Cl)c2)c2ccccc12)C(=O)NCCN1CCOCC1	HEK293 tox 50µM, 3T3 cytotox inconclusive
COc1ccc(S(=O)(=O)NC[C@@H]2C=C(C)[C@H](CC(=O)N3CCN(C)CC3)C[C@H]2C(C)C)cc1	HEK293 tox inconclusive, 3T3 cytotox inconclusive
COc1ccc(C2Cn3cnc(-c4nc(-c5ccc(OC(C)C)cc5)no4)c3CO2)cc1 (stereo unspecified)	FLuc inh inconclusive
Cc1noc(C)c1CN1CC[C@@H]2OCC(=O)N(Cc3c[nH]c4ccccc34)[C@H]2CC1	HEK293 tox inconclusive
O=C1NCCCCCN(C(=O)COc2ccc(F)cc2)[C@H]2CCC[C@@H]12	none
CC(=O)NCCNC[C@@H]1C=C(C)[C@H](Cc2nnc(-c3ccccc3)o2)C[C@H]1C(C)C	HEK293 tox 56µM, 3T3 cytotox 89µM
CN1c2cc(C(=O)N3CCN(c4cccc(Cl)c4)CC3)ccc2C(=O)N2CCCCC21 (stereo unspecified)	HEK293 tox 45µM, 3T3 cytotox inconclusive
Cc1cccc(CN2CCCC(O)(CNCc3ncccc3C)C2=O)c1 (stereo unspecified)	HEK293 tox inconclusive, 3T3 cytotox 14µM
CC(=O)N[C@@H]1C=C[C@@H](c2c(C)nn(-c3ccc(C)c(Cl)c3)c2C)C1	HEK293 tox inconclusive, 3T3 cytotox 79µM, FLuc inh inconclusive, NPR1 antag inconclusive
COc1ccc(CN2CCn3c(nn(-c4ccc(OC)cc4)c3=O)C2)cc1	none (no result: FLuc inh, NPR1 antag)
Cn1cc(C(=O)NCC2CN(C(=O)c3ccc(Oc4ccccc4)cc3)CC23CN(c2ccccc2)C3)cn1 (stereo unspecified)	HEK293 tox inconclusive, 3T3 cytotox inconclusive
Cn1ccc(NC(=O)C2(C)CCc3cnc(NCc4ccccc4)nc32)n1 (stereo unspecified)	HEK293 tox inconclusive, 3T3 cytotox 20µM

High-throughput results deposited in PubChem BioAssay by National Center for Advancing Translational Sciences (NCATS).
